# According to the supplement of paper PMC8728848:
# This excerpt belongs to a sample that is enriched for the strongest signals.
# B1: StdA (Salmonella typhimurium), Q8Z3Z0 (protein)
# chain: MAAAGMMYGASVFAADTTPTAGPFGSGKILFTGTITNSPCDIAPGDDAITVPFGQISYRKLNTANATTDSKPFTIHLQNCAFDPNETTIAGSAGKMSKVTVSFSGTADTSGKAYVSTGSAQHVGVQLLKGDNTSLITPNTPMPDGDAQQLQAGNNELNFFARLIALTDAATPGDVNASVTYTLKYL
# Columns and labels:
# Experiment in all cases: glycan array binding signal (z-score within array); higher = stronger binding
# Details in all cases: glycan notation: IUPAC condensed, linker removed
# Fuc(a1-2)Gal(b1-3)GlcNAc = target: Fuc(a1-2)Gal(b1-3)GlcNAc
# Method in brief: (§1)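 Glycan array binding is given as a within-array Z-score, which can be read as non-binding when negative. The arrays, 3228 of them, came from the Consortium for Functional Glycomics database and were retained only where the protein sequence was available. Z-scores were averaged across arrays of the same protein sequence at different concentrations or buffers and across linkers.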
# [1] = target: Fuc(a1-2)Gal(b1-3)GlcNAc(b1-2)Man(a1-3)[Fuc(a1-2)Gal(b1-3)GlcNAc(b1-2)Man(a1-6)]Man(b1-4)GlcNAc(b1-4)GlcNAc
# Method in brief: as §1
# Fuc(a1-2)Gal(b1-4)Glc6S = target: Fuc(a1-2)Gal(b1-4)Glc6S
# Method in brief: as §1
# [2] = target: Fuc(a1-2)Gal(b1-4)GlcNAc(b1-3)Gal(b1-4)GlcNAc(b1-3)Gal(b1-4)GlcNAc
# Method in brief: as §1
# [3] = target: Fuc(a1-2)Gal(b1-4)[Fuc(a1-3)]GlcNAc(b1-2)Man(a1-3)[Fuc(a1-2)Gal(b1-4)[Fuc(a1-3)]GlcNAc(b1-2)Man(a1-6)]Man(b1-4)GlcNAc(b1-4)GlcNAc
# Method in brief: as §1
# [4] = target: Fuc(a1-2)[Gal(a1-3)]Gal(b1-4)GlcNAc(b1-2)Man(a1-3)[Fuc(a1-2)[Gal(a1-3)]Gal(b1-4)GlcNAc(b1-2)Man(a1-6)]Man(b1-4)GlcNAc(b1-4)GlcNAc
# Method in brief: as §1
# [5] = target: Fuc(a1-3)[Gal3S(b1-4)]Glc6S
# Method in brief: as §1
# [6] = target: Fuc(a1-3)[Gal3S(b1-4)]GlcNAc
# Method in brief: as §1
# [7] = target: Fuc(a1-3)[Neu5Ac(a2-3)]Gal(b1-4)GlcNAc(b1-3)GalNAc
# Method in brief: as §1
# Gal(a1-3)Gal(b1-4)Glc = target: Gal(a1-3)Gal(b1-4)Glc
# Method in brief: as §1
# [8] = target: Gal(a1-3)Gal(b1-4)[Fuc(a1-3)]GlcNAc(b1-2)Man(a1-3)[Gal(a1-3)Gal(b1-4)[Fuc(a1-3)]GlcNAc(b1-2)Man(a1-6)]Man(b1-4)GlcNAc(b1-4)GlcNAc
# Method in brief: as §1
# [9] = target: Gal(b1-3)[Fuc(a1-4)]GlcNAc(b1-2)Man(a1-3)[Gal(b1-3)[Fuc(a1-4)]GlcNAc(b1-2)Man(a1-6)]Man(b1-4)GlcNAc(b1-4)GlcNAc
# Method in brief: as §1
# Gal3S6S(b1-4)GlcNAc6S = target: Gal3S6S(b1-4)GlcNAc6S
# Method in brief: as §1
# Gal6S(b1-4)GlcNAc6S = target: Gal6S(b1-4)GlcNAc6S
# Method in brief: as §1
# [10] = target: GalNAc(b1-3)Gal(a1-4)Gal(b1-4)GlcNAc(b1-3)Gal(b1-4)Glc
# Method in brief: as §1
# [11] = target: GalNAc(b1-4)GlcNAc(b1-2)Man(a1-3)[GalNAc(b1-4)GlcNAc(b1-2)Man(a1-6)]Man(b1-4)GlcNAc(b1-4)GlcNAc
# Method in brief: as §1
# [12] = target: GlcNAc(b1-3)[GlcNAc(b1-6)]GalNAc
# Method in brief: as §1
# [13] = target: GlcNAc(b1-6)Gal(b1-4)GlcNAc
# Method in brief: as §1
# GlcNAc3Prop(b1-4)GlcNAc = target: GlcNAc3Prop(b1-4)GlcNAc
# Method in brief: as §1
# [14] = target: GlcNAc6S(b1-3)Gal(b1-4)GlcNAc
# Method in brief: as §1
# [15] = target: Man(a1-2)Man(a1-2)Man(a1-6)[Man(a1-3)]Man
# Method in brief: as §1
# [16] = target: Man(a1-2)Man(a1-3)[Man(a1-2)Man(a1-6)]Man
# Method in brief: as §1
# [17] = target: Man(a1-3)[Man(a1-6)]Man(a1-6)[Man(a1-2)Man(a1-3)]Man(b1-4)GlcNAc(b1-4)GlcNAc
# Method in brief: as §1
# [18] = target: Man(a1-3)[Man(a1-6)]Man(a1-6)[Man(a1-3)]Man(b1-4)GlcNAc(b1-4)GlcNAc
# Method in brief: as §1
# Neu5Ac(a2-3)Gal(b1-4)Glc = target: Neu5Ac(a2-3)Gal(b1-4)Glc
# Method in brief: as §1
# [19] = target: Neu5Ac(a2-3)Gal(b1-4)GlcNAc6S
# Method in brief: as §1
# [20] = target: Neu5Ac(a2-3)Gal(b1-4)[Fuc(a1-3)]GlcNAc
# Method in brief: as §1
# [21] = target: Neu5Ac(a2-3)Gal6S(b1-4)GlcNAc
# Method in brief: as §1
# [22] = target: Neu5Ac(a2-3)Gal6S(b1-4)[Fuc(a1-3)]GlcNAc
# Method in brief: as §1
# [23] = target: Neu5Ac(a2-3)[GalNAc(b1-4)]Gal(b1-4)GlcNAc
# Method in brief: as §1
binder,measurement,setting,value
B1,glycan array binding signal (z-score),Fuc(a1-2)Gal(b1-3)GlcNAc,-0.15
same,glycan array binding signal (z-score),[1],10.3
same,glycan array binding signal (z-score),Fuc(a1-2)Gal(b1-4)Glc6S,0.205
same,glycan array binding signal (z-score),[2],0.168
same,glycan array binding signal (z-score),[3],2.3
same,glycan array binding signal (z-score),[4],-0.604
same,glycan array binding signal (z-score),[5],6.5
same,glycan array binding signal (z-score),[6],0.034
same,glycan array binding signal (z-score),[7],4.78
same,glycan array binding signal (z-score),Gal(a1-3)Gal(b1-4)Glc,0.257
same,glycan array binding signal (z-score),[8],4.97
same,glycan array binding signal (z-score),[9],5.67
same,glycan array binding signal (z-score),Gal3S6S(b1-4)GlcNAc6S,-0.494
same,glycan array binding signal (z-score),Gal6S(b1-4)GlcNAc6S,-0.164
same,glycan array binding signal (z-score),[10],0.837
same,glycan array binding signal (z-score),[11],3.5
same,glycan array binding signal (z-score),[12],0.036
same,glycan array binding signal (z-score),[13],0.557
same,glycan array binding signal (z-score),GlcNAc3Prop(b1-4)GlcNAc,-0.424
same,glycan array binding signal (z-score),[14],1.03
same,glycan array binding signal (z-score),[15],-0.088
same,glycan array binding signal (z-score),[16],-0.749
same,glycan array binding signal (z-score),[17],-0.109
same,glycan array binding signal (z-score),[18],-0.131
same,glycan array binding signal (z-score),Neu5Ac(a2-3)Gal(b1-4)Glc,-0.372
same,glycan array binding signal (z-score),[19],-0.404
same,glycan array binding signal (z-score),[20],-0.614
same,glycan array binding signal (z-score),[21],-0.214
same,glycan array binding signal (z-score),[22],-0.437
same,glycan array binding signal (z-score),[23],-0.022
